These results are taken from PubChem BioAssay AID431 (Sanford-Burnham Center for Chemical Genomics, 2006).

The structures appear in SMILES notation. Hit rate of the full screen: of about 63,000 compounds, about 1,100 (1.7%) were called active. What follows is part of a selection rich in actives, with near analogues and random picks from the rest. Entries with a potency or affinity are not part of this list. Unmarked numbers belong to inactive results.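 How the source made its calls: active means compounds whose percent cytotoxicity in the single-dose primary screen, scaled between solvent and toxic-drug controls, exceeds 50; inactive means the rest.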

The test in a line: cytotoxicity in KRAS-transformed pancreatic duct cells, primary screen, cell-based, fluorescence, HTS (AID 431).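 Further: 0% = DMSO solvent wells and 100% = doxorubicin-treated wells.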 The conditions noted are these: HPDE-C7K KRASV12 cells, Alamar Blue viability, 48 h; at 10 µM; active compounds read high. (In general: The colour change of resazurin is a common sign of viable cells or microbes.)
Take `COc1ccc(C2=[N+]([O-])C(C)(C)N(O)C2(C)C)cc1`: the cytotoxicity was -22%.
Turning to `CSc1ccccc1NC(=O)c1cnccn1`, the cytotoxicity is -5.1%.
Regarding `COc1ccc(C(=O)Nc2nc(-c3cccs3)cs2)cc1`, the cytotoxicity is 38%.
As to `O=C(Nc1nc(-c2cccs2)c(-c2ccccc2)s1)c1ccco1`, the cytotoxicity is 58.9% (active).
As to `CCOC(=O)N1CCN(C(=O)CCn2nc(-c3ccc(Cl)cc3)ccc2=O)CC1`, the cytotoxicity is -0.1%.
The result for `CCOC(=O)c1cc2c(=O)n3cccc(C)c3nc2n(CCc2ccccc2)c1=N` reads -6.7%; that for `COc1cccc(NS(=O)(=O)c2ccc3[nH]cc(C(=O)NCCN4CCOCC4)c(=O)c3c2)c1`, -12.6%; that for `CCCOC(=O)c1[nH]c2c(c1C)C(=O)CC(c1ccc(OC)c(OC)c1)C2` (stereo not drawn), -0.9%.
As to `Nc1cccc(-c2nc3ccc(N)cc3s2)c1`, the cytotoxicity is 50.7% (active).
`CCn1c(Sc2nc(C)nc3scc(-c4cccs4)c23)n[nH]c1=O`: the cytotoxicity is -16.8%.
As for `COc1ccc(C(=O)c2coc3ccc(O)c(CN4CCCCC4)c23)cc1`, the cytotoxicity was 16.8%.
The result for `CCC(CC)C(=O)Nc1cccc(C(=O)NCc2ccco2)c1` reads -2.1%; that for `CCc1nnc(NC(=O)CSc2nnc(COc3ccccc3)n2-c2ccc(C)cc2)s1`, 2.3%.
The same measure for `O=C(CCc1ccccc1)Nc1ccc(N2CCOCC2)cc1`: 2.6%.
The same measure for `CCOc1ccccc1OCC(=O)Nc1ccc(S(=O)(=O)N(C)C)cc1`: 3.1%.
Take `Cc1c(NCc2nc3ccccc3[nH]2)c(=O)n(-c2ccccc2)n1C`: the cytotoxicity was -7.6%.
As for `COC(=O)c1ccccc1NS(=O)(=O)c1ccc(O)c(C(=O)O)c1`, the cytotoxicity was 19.7%.
Regarding `Nc1c(C(=O)NCC2CCCO2)c2nc3ccccc3nc2n1-c1ccccc1` (stereo not drawn), the cytotoxicity is 10.6%.
For the molecule `Cc1ccc(S(=O)(=O)Cn2nnnc2C(C(C)C)N2CCN(C(=O)c3ccco3)CC2)cc1` (stereo not drawn), the cytotoxicity was -8.7%.
Consider `CC(C)N(Cc1nc(-c2ccc(Cl)cc2)no1)C(=O)CCCN1C(=O)c2ccccc2C1=O`, for which the cytotoxicity was 3.9%.
As for `COc1ccc(C/C(O)=C(\C#N)c2nc3ccccc3s2)cc1`, the cytotoxicity is 46.6%.
The same measure for `CCOC(=O)CNC(=O)Nc1cc(C(C)(C)C)nn1-c1ccccc1`: -5.3%.
As for `COc1ccc(Oc2c(C)oc3cc(OC(=O)N4CCOCC4)ccc3c2=O)cc1`, the cytotoxicity was -5%.
In the case of `C=C(C)COc1ccc(-c2n[nH]c(C)c2Oc2ccccc2OC)c(O)c1`, the cytotoxicity was 66.1% (active).
`CCOc1cc(C(=O)O)cc(Cl)c1OCC#N`: the cytotoxicity was -16.2%.
Regarding `CC1CCCCN1S(=O)(=O)c1ccc2c(c1)oc(=O)n2CC(=O)O` (stereo not drawn), the cytotoxicity is -0.1%.
Turning to `CC1=C(C(=O)OC(C)C)C(c2ccccn2)n2ncnc2N1` (stereo not drawn), the cytotoxicity is 5.9%.
The same measure for `CCCn1nnc(NC(=O)COc2ccccc2Cl)n1`: 8.6%; for `c1ccc2oc(SCc3nc4ccccc4s3)nc2c1`: 1.9%.
The result for `COC(=O)c1ccc(C(=S)N2CCOCC2)cc1` reads -0.4%.
Turning to `COc1ccc(OC)c2c(N)c(C#N)c(C(F)(F)C(F)(F)F)nc12`, the cytotoxicity is 2.9%.
The result for `CCc1nnc(NC(=O)CSc2nnc(-c3ccccc3O)n2-c2ccc(C)cc2)s1` reads -7.5%; that for `CC(C)(C)Cc1nc(-c2ccccn2)no1`, -9.1%.
Take `O=C(CSCc1ccccc1)NC1CCSC1=O` (stereo not drawn): the cytotoxicity is 11.9%.
The result for `c1ccc(-c2nc(-n3ccnc3)nc(-n3ccnc3)n2)cc1` reads 19.8%; that for `Cn1c(NCC(O)c2ccccc2)nc2c1c(=O)n(Cc1ccc(Cl)c(Cl)c1)c(=O)n2C` (stereo not drawn), 64.7% (active); that for `CCn1c(=O)c(C(=O)Nn2c(C)nc3ccccc3c2=O)c(O)c2ccccc21`, 17.6%.
Take `CCSC1=C(C#N)C(c2cccs2)C(C(=O)OC)=C(C)N1` (stereo not drawn): the cytotoxicity was 15.4%.
Regarding `O=C1NC(c2ccccc2)(C(F)(F)F)SC2=NCCCN12` (stereo not drawn), the cytotoxicity was 6.7%.
As to `COC(=O)COc1ccc(NC(=O)C2CCCO2)cc1` (stereo not drawn), the cytotoxicity was -3%.
As for `Cc1ccc2nc(SCC(=O)O)nc(C)c2c1`, the cytotoxicity is -14.7%.
Consider `CC1(N2CCCCC2)CC2(O)C(=[N+]1[O-])CCC/C2=N\O` (stereo not drawn), for which the cytotoxicity was 15.9%.
For the molecule `CCOC(=O)CS(=O)(=O)c1ccc2ccccc2c1`, the cytotoxicity was -6.4%.
For the molecule `CC(=O)Oc1cccc2c1C(=O)c1c(OC(C)=O)cc(C(=O)O)cc1C2=O`, the cytotoxicity was 8.1%.
Regarding `COc1cccc(Nc2nc(-c3sc(N)nc3C)cs2)c1`, the cytotoxicity is 60.7% (active).
The same measure for `Cc1cc(C)c2ccc(C)[n+]([O-])c2c1O`: -6.5%; for `CCCCN(CC)C(=O)c1ccc(Cl)c(Cl)c1`: -3.6%.
Turning to `C=CCOc1ccc(/C(O)=C2\C(=O)C(=O)N(CCOC)C2c2cccnc2)cc1` (stereo not drawn), the cytotoxicity is -14%.
Turning to `CCOc1ccc(C(C)(N)C(=O)O)cc1` (stereo not drawn), the cytotoxicity was 5.7%.
In the case of `O=C(Nc1ccc2oc(-c3ccccc3F)nc2c1)c1cncc(Br)c1`, the cytotoxicity is 14.2%.
On to `COc1ccc(-c2cc(=O)[nH]c(NCc3ccccc3)n2)cc1`, for which the cytotoxicity is 7.1%.
`COc1cc2c(=O)n(Cc3ccco3)c(=O)n(CC(=O)c3ccc(Br)cc3)c2cc1OC`: the cytotoxicity is 80.3% (active).
Take `O=C(CSc1nnnn1-c1ccccc1)CSc1nnnn1-c1ccccc1`: the cytotoxicity is 3%.
The same measure for `Cc1ccc(Cl)cc1N1CCN(C(CC(C)C)c2nnnn2CC2CCCO2)CC1` (stereo not drawn): 39.6%; for `COc1ccc(-n2nnc3c(SCc4ccccc4)ncnc32)cc1`: 2.7%.
For `CC1=C(C#N)c2nc(N)c(C#N)c(C)c2/C1=C\c1ccccc1`, the cytotoxicity is 107% (active).
Regarding `Cn1c(N2CCN(c3ccccn3)CC2)nc2c1c(=O)n(Cc1ccccc1Cl)c(=O)n2C`, the cytotoxicity was 3.4%.
On to `c1cncc(-c2nn3c(-c4ccncc4)nnc3s2)c1`, for which the cytotoxicity was -1%.
In the case of `Cc1cc(NCCN2CCOCC2)n2c(nc3ccccc32)c1C#N`, the cytotoxicity is 11.6%.
On to `COCCOC(=O)C1=C(C)NC2=C(C(=O)CCC2)C1c1ccc(N(C)C)cc1` (stereo not drawn), for which the cytotoxicity was 3%.
As to `CC(c1ccco1)N(C(=O)C12CC3CC(CC(C3)C1)C2)c1ccccn1` (stereo not drawn), the cytotoxicity was -19.3%.
In the case of `CCOc1ccc(OCC)c(NC(=O)CN2CCN(c3cccc(C)c3C)CC2)c1`, the cytotoxicity is -0.1%.
Take `COc1cccc(N2CCN(c3ncnc4c3[nH]c3ccc(F)cc34)CC2C)c1` (stereo not drawn): the cytotoxicity is 121% (active).
`Cn1c(NCCCN2CCOCC2)nc2c1c(=O)n(Cc1ccc(Cl)cc1)c(=O)n2C`: the cytotoxicity was 28.8%.
For `Cc1occc1C(=O)Nc1cccc(C(=O)NCc2ccccc2)c1`, the cytotoxicity is -17.7%.
Consider `CC1=CC(C)(C)Nc2ccc(C)cc21`, for which the cytotoxicity was -5%.
On to `Cc1cc(-c2nn3c(-c4ccccc4)nnc3s2)c2ccccc2n1`, for which the cytotoxicity is -2.8%.
With `COc1ccccc1-c1nnc(SCC(=O)Nc2c(Cl)cccc2Cl)o1`, the cytotoxicity was -1%.
As for `O=P(O)(CCc1ccccc1)CN1CCCCC1`, the cytotoxicity is 2.1%.
`CCCCOC(=O)CSc1nc(N)c(C#N)c(-c2ccc(OC)cc2)c1C#N`: the cytotoxicity was -26.1%.
As to `COc1cccc(NC(=O)c2oc3ccccc3c2NC(=O)C(C)(C)C)c1`, the cytotoxicity was 17.5%.
Take `COC(=O)c1ccsc1NC(=O)C1COc2ccccc2O1` (stereo not drawn): the cytotoxicity is 4.6%.
With `COc1ccc(N2CCN(C(=O)c3ccc(-n4nc(C)cc4C)cc3)CC2)cc1`, the cytotoxicity is 2.6%.
On to `COc1cccc(-c2nc(N3CCCCC3)c3ccccc3n2)c1O`, for which the cytotoxicity is -18.8%.
For `Cc1ccc(-n2c(Cc3cccn3C)nnc2SCC(=O)Nc2nnc(C)s2)cc1`, the cytotoxicity was -0.8%.
In the case of `O=C1CCC(=O)N1c1cccc(-c2nc3ccccc3o2)c1`, the cytotoxicity is 1.5%.
The same measure for `COC(=O)c1ccc(NC(=O)c2sc3nc(-c4ccccc4)cn3c2C)cc1`: -6.6%.
With `COc1cc(C2CC(=O)c3cnc(NC(=O)COc4ccccc4)nc3C2)cc(OC)c1OC` (stereo not drawn), the cytotoxicity is -19.4%.
`COc1cccc(-c2cc(C(=O)N3CCN(C(c4ccccc4)c4ccccc4)CC3)no2)c1`: the cytotoxicity is -8.3%.
On to `CCOc1cc(C(=O)N(C)c2ccccc2)cc(OCC)c1OCC`, for which the cytotoxicity is 4.9%.
For the molecule `Cc1c(C(=O)OC2CCCCC2)[nH]c2c1C(=O)CC(C)(C)C2`, the cytotoxicity is 3.6%.
The result for `N#Cc1c(NCCCO)nc(-c2ccccc2)c2c1CCCC2` reads 20.2%; that for `COCCOC(=O)c1[nH]c2c(c1C)C(=O)CC(c1ccco1)C2` (stereo not drawn), 65.5% (active).
With `COc1ccccc1/C=N/n1cnnc1`, the cytotoxicity was -11.3%.
In the case of `COc1cc2c(=O)n(-c3ccc(C)cc3)c(=O)n(CC(=O)c3ccc4c(c3)OCO4)c2cc1OC`, the cytotoxicity is 2.3%.
Take `CCOC(=O)c1cnc(SC2CC(=O)N(c3ccc(OC)c(OC)c3)C2=O)nc1N` (stereo not drawn): the cytotoxicity was -9.5%.
On to `c1coc(-c2nn3c(-c4ccco4)nnc3s2)c1`, for which the cytotoxicity was -16.1%.
Take `O=C(O)c1cccc(Cn2cc(Br)cn2)c1`: the cytotoxicity is -3.7%.
Regarding `COCCSc1ccccc1C(=O)NCCCn1ccnc1`, the cytotoxicity is -28.4%.
Consider `N#Cc1c(/N=C/c2ccco2)sc2c1CCC2`, for which the cytotoxicity is 0.3%.
The same measure for `Cn1nnnc1SCCNCc1cccc2ccccc12`: -3%; for `c1ccc2nc(N3CCOCC3)c(N3CCOCC3)nc2c1`: -2.3%.
In the case of `O=C(CSc1nnnn1-c1ccc2c(c1)OCCO2)c1cccc2c1OCCO2`, the cytotoxicity is 10.2%.
For the molecule `COc1ccc(-c2nc(C#N)c(NCCCN3CCOCC3)o2)cc1`, the cytotoxicity is 0.5%.
As to `Cc1cnc(NC(=O)COc2ccccc2)s1`, the cytotoxicity is 1.6%.
Turning to `C=CCn1c(SCc2ccccc2C#N)nnc1-c1cc(Br)ccc1O`, the cytotoxicity was 13.1%.
The same measure for `COc1ccc2nc(-c3ccccc3)[nH]c2c1`: -5.2%.
In the case of `O=C(CSc1nnc(-c2c[nH]c3ccccc23)o1)N(Cc1ccccc1)c1ccc(F)cc1`, the cytotoxicity is 53.4% (active).
